In PubChem BioAssay (Tox21):
“And” between values parts separate entries of the source, which are not always exact repeats. Identical values can stand only once. Inconclusive results are not listed. Where a call stands in place of a potency, no number is given. The source made the active and inactive calls. The call rests on the fitted dose curve; in most records, active means well fitted activation curve with a large enough effect in the repeat runs; inconclusive means weak or mixed curves; inactive means flat fitted curve, though single readings scatter.

assay: A CellTox Green Cytotoxicity Assay to monitor cytotoxicity in HEK293 cells - 16 hour (AID 1224888); details: CellTox Green fluorescence; series mostly up to 76.8 µM; further: nearly all actives have a fitted effect of over 35% in size
From the text: National Center for Advancing Translational Sciences [NCATS]
NIH Chemical Genomics Center [NCGC]
U.S. Environmental Protection Agency [EPA]
National Institutes of Environmental Health Sciences [NIEHS]
National Toxicology Program [NTP]
Cell-based models are critical for drug discovery. Determining the natural cytotoxic effects resulting from test compounds is an essential research activity. A CellTox Green Cytotoxicity Assay to monitor cytotoxicity in real time of continues cell culture during 40 hours of the compound treatment was used to screen Tox21 10K library compounds in Hek293 cells. CellTox Green Cytotoxicity Assay is a nonlytic, homogeneous, biofluorescent method to measure cytotoxicity in cell culture after experimental manipulation. The assay system uses a proprietary asymmetric cyanine dye that is excluded from viable cells but preferentially stains the dead cell's DNA. […] Viable cells produce no appreciable increases in fluorescence. Therefore, the fluorescence signal produced by the binding interaction with dead cell DNA is proportional to cytotoxicity.
The mixture of Hek293 cell suspension and reagents were dispensed at 600cells/6 ul/well in 1536-well tissue culture treated black solid bottom plates using a Multidrop dispenser. After the assay plates were incubated at a 37 C/5% CO2 incubator for 5 hours, 23 nL of compounds dissolved in DMSO, positive and negative controls was transferred to the assay plate by a pintool work station. The plates were incubated at 37 C for 40 hours. The fluorescence intensity were measured at 0h, 8h, 16h, 24h, 32h and 40h time points using ViewLux plate reader during compound treatment.
Potency means the concentration at half of the fitted maximal effect.

Row | SMILES | Potency
1 | CCC(CN)=C(c1ccccc1)c1ccccc1 | inactive
2 | CSc1ccc(/C=C2/C(C)=C(CC(=O)O)c3cc(F)ccc32)cc1 | inactive
3 | CN(C)c1ccc(SC#N)cc1 | inactive
4 | CCCC/C=C/CCCCO | inactive
5 | Oc1ccc(C2(c3ccc(O)cc3)CC3CC2C2CCCC32)cc1 (stereo not given) | inactive
6 | C[C@@H](NCCCc1cccc(C(F)(F)F)c1)c1cccc2ccccc12 | 23.9 µM (active)
7 | CCN(CC)CCNC(=O)c1c(C)[nH]c(/C=C2\C(=O)Nc3ccc(F)cc32)c1C | 23.9 µM (active)
8 | COc1cccc(N)c1 | inactive
9 | CCCCCCCC[P+](CCCCCCCC)(CCCCCCCC)CCCCCCCC | 10.9 µM (active)
10 | CCOC(=O)/C=C(C)/C=C/C=C(C)/C=C/c1c(C)cc(OC)c(C)c1C | inactive
11 | CC(C)(C)CC(C)(C)c1ccc(OCCOCC[N+](C)(C)Cc2ccccc2)cc1 | 48.9 µM (active) and 26.8 µM (active)
12 | CCc1cc(SCc2sc(-c3ccc(C(F)(F)F)cc3)nc2CN2CCN(c3ccc(OC)cc3)CC2)ccc1OCC(=O)O | inactive
13 | COc1ccc(CN2CCN(C(c3ccc(F)cc3)c3ccc(F)cc3)CC2)c(OC)c1OC | inactive
14 | OCCCCCCCCCCCCBr | inactive
15 | O=C(OCC1CO1)C1CCCCC1C(=O)OCC1CO1 (stereo not given) | inactive
16 | O=[N+]([O-])c1ccccc1Nc1ccccc1 | inactive
17 | Cc1onc(-c2ccccc2Cl)c1C(=O)N[C@@H]1C(=O)N2[C@@H]1SC(C)(C)[C@@H]2C(=O)O | inactive
18 | Clc1ccc2n[nH]nc2c1 | inactive
19 | CCCCCCCCCCCC(=O)NCCCN(C)C | 54.9 µM (active)
20 | O=C1CCCCCN1SSN1CCCCCC1=O | inactive

Row | SMILES | Potency
21 | CCN(C(=O)c1cc(C)cc(OC[C@H](C)Nc2ccncc2)c1)C(C)C | inactive
22 | O=C(O)c1ccc(Cl)c(Cl)c1 | inactive
23 | COc1cc(/C=C/C(=O)O[C@H]2CC[C@]34C[C@]35CC[C@]3(C)[C@@H]([C@H](C)CCC=C(C)C)CC[C@@]3(C)[C@@H]5CC[C@H]4C2(C)C)ccc1O | inactive
24 | Oc1ccc2c(c1)-c1ccccc1C2 | inactive
25 | COc1cc(-c2nc(NC(=O)c3cc4cc(C)cc(C)c4n3CC(=O)O)sc2CCC2CCCCC2)c(OC)cc1Cl | inactive
26 | CCOc1nc2cccc(C(=O)OC(C)OC(=O)OC3CCCCC3)c2n1Cc1ccc(-c2ccccc2-c2nn[nH]n2)cc1 (stereo not given) | 34.6 µM (active)
27 | CCCCC(CC)CN=C(N)NC(N)=NCCCCCCN=C(N)NC(N)=NCC(CC)CCCC (stereo not given) | 8.49 µM (active)
28 | O=c1c(-c2ccccc2)c1-c1ccccc1 | inactive
29 | Cc1ccc(-n2nc(C(C)(C)C)cc2NC(=O)Nc2ccc(OCCN3CCOCC3)c3ccccc23)cc1 | inactive
30 | CCCCCCCCn1sc(Cl)c(Cl)c1=O | 1.95 µM (active)
31 | CNc1ccc(O)cc1 | inactive
32 | O=[N+]([O-])c1cc([N+](=O)[O-])c2ccc(S(=O)(=O)O)cc2c1O | inactive
33 | CCCCN1C(=O)[C@@H]([C@H](O)C2CCCCC2)NC(=O)C12CCN(Cc1ccc(Oc3ccc(C(=O)O)cc3)cc1)CC2 | inactive
34 | Nc1ccc2cc(S(=O)(=O)O)cc(O)c2c1N=Nc1ccccc1C(F)(F)F | inactive
35 | NC(=O)N1C(=O)C(C(=O)c2cc(Cl)cs2)c2cc(F)c(Cl)cc21 (stereo not given) | inactive
36 | CCC(Cl)C(Cl)C(Cl)CC(Cl)C(Cl)C(C)Cl (stereo not given) | inactive
37 | COc1c(C)c2c(c(O)c1C/C=C(\C)CCC(=O)O)C(=O)OC2 | inactive
38 | OCCN(CCO)c1nc(N2CCCCC2)c2nc(N(CCO)CCO)nc(N3CCCCC3)c2n1 | 12 µM (active)
39 | CN(C)[C@@H]1C(=O)C(C(N)=O)=C(O)[C@@]2(O)C(=O)C3=C(O)c4c(O)cccc4C[C@H]3C[C@@H]12 | inactive
40 | CCCCCCCCS(=O)C(C)Cc1ccc2c(c1)OCO2 (stereo not given) | inactive
